{
  "source": "ChEMBL document CHEMBL1201862",
  "about": "“PubChem BioAssay data set” (2004)",
  "note": "Out of some 400,000 compounds screened, about 2,100 (0.53%) were called active. Another 14% or so got no clear call; they are omitted. The sample holds actives, similar compounds and a random draw of the others, so the mix is not that of the screen. How the calls were made is not given here.",
  "data": [
    {"molecular_target": "Ataxin-2 (Homo sapiens) (UniProt Q99700)", "sequence (Q99700 whole entry)": "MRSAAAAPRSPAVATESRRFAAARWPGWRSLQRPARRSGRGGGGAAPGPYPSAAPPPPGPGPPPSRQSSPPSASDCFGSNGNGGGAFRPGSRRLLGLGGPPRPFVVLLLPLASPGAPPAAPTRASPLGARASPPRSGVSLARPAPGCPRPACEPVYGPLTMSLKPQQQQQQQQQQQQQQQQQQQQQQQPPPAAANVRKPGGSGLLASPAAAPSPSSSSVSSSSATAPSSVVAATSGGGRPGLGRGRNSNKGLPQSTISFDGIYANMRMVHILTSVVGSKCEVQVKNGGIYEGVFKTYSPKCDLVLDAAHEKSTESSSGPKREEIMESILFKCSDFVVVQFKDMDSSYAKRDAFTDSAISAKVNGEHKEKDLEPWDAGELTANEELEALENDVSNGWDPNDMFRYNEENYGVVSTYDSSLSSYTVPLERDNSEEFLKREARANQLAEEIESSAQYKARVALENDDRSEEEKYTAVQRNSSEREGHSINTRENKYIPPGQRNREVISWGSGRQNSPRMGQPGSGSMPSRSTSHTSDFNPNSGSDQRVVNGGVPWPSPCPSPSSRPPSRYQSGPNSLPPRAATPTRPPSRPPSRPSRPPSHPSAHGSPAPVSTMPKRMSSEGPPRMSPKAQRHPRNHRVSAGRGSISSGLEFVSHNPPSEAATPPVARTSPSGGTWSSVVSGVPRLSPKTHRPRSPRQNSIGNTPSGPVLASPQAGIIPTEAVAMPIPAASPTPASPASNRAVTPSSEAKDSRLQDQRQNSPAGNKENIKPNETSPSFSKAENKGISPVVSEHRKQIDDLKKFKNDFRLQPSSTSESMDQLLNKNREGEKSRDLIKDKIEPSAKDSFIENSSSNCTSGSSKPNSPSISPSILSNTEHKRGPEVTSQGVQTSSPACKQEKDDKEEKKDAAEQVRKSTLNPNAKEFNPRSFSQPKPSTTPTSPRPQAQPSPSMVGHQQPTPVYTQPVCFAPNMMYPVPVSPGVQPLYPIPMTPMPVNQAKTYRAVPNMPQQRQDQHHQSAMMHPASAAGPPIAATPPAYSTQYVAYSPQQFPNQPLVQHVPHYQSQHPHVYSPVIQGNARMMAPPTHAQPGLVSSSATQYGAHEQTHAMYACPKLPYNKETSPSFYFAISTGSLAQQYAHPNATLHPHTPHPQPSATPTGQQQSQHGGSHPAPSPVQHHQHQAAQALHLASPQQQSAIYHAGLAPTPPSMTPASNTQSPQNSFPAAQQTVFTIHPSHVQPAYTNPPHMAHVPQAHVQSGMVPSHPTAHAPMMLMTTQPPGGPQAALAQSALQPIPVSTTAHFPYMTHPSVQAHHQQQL", "assay": "qHTS for Inhibitors of ATXN expression.", "type": "functional", "values": [
      {"smiles": "COc1ccc([N+](=O)[O-])cc1NC(=O)CC(c1ccccc1)c1ccccc1", "Potency": "inactive"},
      {"smiles": "COc1ccc(CCNC(=O)c2ccc3c(Cl)c4c(nc3c2)CCCC4)cc1OC", "Potency": "31.6 µM (active)"},
      {"smiles": "COCCNC(=O)c1cc2nc3c(c(C(F)(F)F)n2n1)CCc1ccccc1-3", "Potency": "inactive"},
      {"smiles": "CN(C)c1ccc(/C=C/c2nc(O)c3ccccc3n2)cc1", "Potency": "inactive"},
      {"smiles": "COc1ccc(S(=O)(=O)NCc2ccco2)cc1C(=O)N1CCOCC1", "Potency": "inactive"},
      {"smiles": "O=c1oc2c(CN3CCCCC3)c(O)ccc2cc1-c1nc2ccccc2[nH]1", "Potency": "inactive"},
      {"smiles": "Cn1nc(C(=O)Nc2ccc(Br)cc2)cc1C(=O)Nc1ccc(Br)cc1", "Potency": "inactive"},
      {"smiles": "c1ccc(C2=NN(c3ccccc3)C(c3ccco3)C2)cc1", "note": "(stereo not given)", "Potency": "inactive"},
      {"smiles": "COc1cc(NC(=O)C2CC(c3cccc(Br)c3)=NO2)cc(OC)c1OC", "note": "(stereo not given)", "Potency": "inactive"},
      {"smiles": "N=c1n(CCN2CCCC2)c2ccccc2n1CC(O)c1ccc(Cl)c(Cl)c1", "note": "(stereo not given)", "Potency": "31.6 µM (active)"},
      {"smiles": "CC[C@@]1(O)C(=O)OCc2c1cc1n(c2=O)Cc2cc3c(CN(C)C)c(O)ccc3nc2-1", "Potency": "inactive"},
      {"smiles": "CCOC(=O)Cc1csc(NC(=O)COc2ccc3c(C)cc(=O)oc3c2)n1", "Potency": "inactive"},
      {"smiles": "CCCOc1c(Br)cc(C2C3=C(CCCC3=O)N(C)C3=C2C(=O)CCC3)cc1OC", "Potency": "inactive"},
      {"smiles": "C1=C(c2ccccc2)Nc2ncnn2C1c1ccccc1", "note": "(stereo not given)", "Potency": "inactive"},
      {"smiles": "CCCNS(=O)(=O)c1ccc2nc(NC(=O)c3ccc(F)cc3)sc2c1", "Potency": "39.8 µM (active)"},
      {"smiles": "Nc1nc(O)c(CCCOc2ccc(NC(=O)CBr)cc2)c(-c2ccccc2)n1", "Potency": "25.1 µM (active)"},
      {"smiles": "COCCCn1c(=N)c(C(=O)NCC2CCCO2)cc2c(=O)n3cccc(C)c3nc21", "note": "(stereo not given)", "Potency": "inactive"},
      {"smiles": "COc1ccc(/C=C2\\SC(=S)N(CC(=O)NNC(=O)c3ccncc3)C2=O)cc1", "Potency": "inactive"},
      {"smiles": "COc1ccc(C(CCN(Cc2ccc(OC)c(OC)c2)C(=O)CCl)c2ccccc2)cc1", "note": "(stereo not given)", "Potency": "31.6 µM (active)"},
      {"smiles": "O=[N+]([O-])c1c(Nc2ccc(O)cc2)cc(Cl)c2nonc12", "Potency": "2.24 µM (active)"},
      {"smiles": "CCC/C=N/Nc1nc2ccccc2s1", "Potency": "inactive"},
      {"smiles": "CN(C)CCCN(C(=O)c1ccco1)c1nc2ccc(Cl)cc2s1", "Potency": "39.8 µM (active)"},
      {"smiles": "COc1cc(OC)cc(C(=O)NCCCCNC(=O)c2cc(OC)cc(OC)c2)c1", "Potency": "inactive"},
      {"smiles": "CCOc1cc(/C=C/C(=O)Nc2ccc(C(=O)NCCN(CC)CC)cc2)ccc1OCC(C)C", "Potency": "22.4 µM (active)"},
      {"smiles": "NC1=NC[C@H](c2ccccc2)N1CCc1cc(C(F)(F)F)cc(C(F)(F)F)c1", "Potency": "28.2 µM (active)"},
      {"smiles": "Cc1ccc(Cn2c(=N)n(CC(=O)c3ccc([N+](=O)[O-])cc3)c3ccccc32)cc1", "Potency": "22.4 µM (active)"},
      {"smiles": "O=C(NCc1ccc(Cl)cc1)C1CCCN(C(=O)c2ccc(Cl)cc2)C1", "note": "(stereo not given)", "Potency": "inactive"},
      {"smiles": "CN(C)/C=N/c1c(Br)cc(Br)c2nonc12", "Potency": "inactive"},
      {"smiles": "Cc1noc(/C=C/Nc2ccc(F)cc2F)c1[N+](=O)[O-]", "Potency": "inactive"},
      {"smiles": "COCCCn1/c(=N/C(=O)c2ccccc2)c(C#N)cc2c(=O)n3cccc(C)c3nc21", "Potency": "inactive"},
      {"smiles": "Cc1cc(C)c2sc(N(CCCN(C)C)C(=O)c3ccc(S(=O)(=O)N(C)C4CCCCC4)cc3)nc2c1", "Potency": "35.5 µM (active)"},
      {"smiles": "CCOC(=O)C1=NN(C(=O)c2ccccc2)C(O)(c2ccc(C)cc2)C1", "note": "(stereo not given)", "Potency": "inactive"},
      {"smiles": "CN1CCN(S(=O)(=O)c2cc([N+](=O)[O-])ccc2N/N=C/c2ccc(Cl)cc2)CC1", "Potency": "inactive"},
      {"smiles": "CCCn1c(/C=N/Nc2nc3ccccc3[nH]2)nc2ccccc21", "Potency": "35.5 µM (active)"},
      {"smiles": "O=C1NC(c2ccco2)Nc2sc3c(c21)CCN(Cc1ccccc1)C3", "note": "(stereo not given)", "Potency": "inactive"},
      {"smiles": "COc1ccc(/C=N/N2C(C)CCCC2C)cc1OC", "note": "(stereo not given)", "Potency": "inactive"},
      {"smiles": "COCCn1c(=N)c(C(=O)NC(C)c2ccccc2)cc2c(=O)n3cc(C)ccc3nc21", "note": "(stereo not given)", "Potency": "inactive"},
      {"smiles": "COc1ccc(NC(=O)NS(=O)(=O)c2ccc(C)cc2)cn1", "Potency": "inactive"},
      {"smiles": "CN(C)S(=O)(=O)c1ccc(SCC(=O)Nc2cccc(S(=O)(=O)N3CCCC3)c2)nc1", "Potency": "inactive"},
      {"smiles": "N#Cc1c(N)n(CCc2ccc(F)cc2)c2nc3ccccc3nc12", "Potency": "inactive"},
      {"smiles": "Cc1cc2sc3ccccc3c(=O)c2c(C)c1O", "Potency": "inactive"},
      {"smiles": "CCCCN(C(=O)C1CCC(CNS(=O)(=O)c2cccc3nsnc23)CC1)c1ccccc1", "note": "(stereo not given)", "Potency": "39.8 µM (active)"},
      {"smiles": "CCOc1cc(/C=C2/C(=N)N3N=C(CC(=O)N4CCCC4)SC3=NC2=O)ccc1O", "Potency": "inactive"},
      {"smiles": "Cc1ccccc1CSc1nnc(-c2cnccn2)n1C", "Potency": "inactive"},
      {"smiles": "CC[C@@H]1C(c2cccc(Cl)c2)=NN(c2ccc(Br)cc2)[C@H]1C(=O)N1CCOC1=O", "Potency": "inactive"},
      {"smiles": "COc1ccc(S(=O)(=O)N2CCOCC2)cc1NC(=O)COc1cccnc1[N+](=O)[O-]", "Potency": "inactive"},
      {"smiles": "CCOCCCn1c(=N)c(C(=O)NCc2cccnc2)cc2c(=O)n3ccccc3nc21", "Potency": "inactive"},
      {"smiles": "O=C(N/N=C/c1cc(Cl)cc([N+](=O)[O-])c1O)c1ccccc1NS(=O)(=O)c1cccs1", "Potency": "inactive"},
      {"smiles": "CC(C(=O)N1CCOCCOCCOCCOCCOCC1)N1C(=O)c2ccccc2C1=O", "note": "(stereo not given)", "Potency": "inactive"},
      {"smiles": "COC(=O)C1=CN(CC2CCCO2)C=C(C(=O)OC)C1c1cccc(O)c1", "note": "(stereo not given)", "Potency": "inactive"},
      {"smiles": "COc1ccc2nc3ccccc3[n+]([O-])c2c1", "Potency": "inactive"},
      {"smiles": "COc1ccccc1CCn1c(N)c(C#N)c2nc3ccccc3nc21", "Potency": "inactive"},
      {"smiles": "COC(=O)c1cscc1S(=O)(=O)Cc1ccccc1", "Potency": "inactive"},
      {"smiles": "CCN(CC)c1ccc(N)cc1", "Potency": "31.6 µM (active)"},
      {"smiles": "C/C(=N/NC(=O)c1sc(NS(=O)(=O)c2ccc(C)cc2)nc1C)c1sc(N)nc1C", "Potency": "inactive"},
      {"smiles": "O=C(CCl)Nc1cccc(S(=O)(=O)NC2=NCCC2)c1", "Potency": "12.6 µM (active)"},
      {"smiles": "COc1ccc(C2C3=C(O)CC(C)(C)CC3=Nc3c2c(=O)[nH]c(=O)n3Cc2ccccc2)cc1OC", "note": "(stereo not given)", "Potency": "inactive"},
      {"smiles": "NC(=O)c1cc2ccc(O)cc2o/c1=N\\Cc1ccccc1", "Potency": "inactive"},
      {"smiles": "O=C(CN(Cc1ccccc1)C(=O)c1csnn1)NCCc1ccccc1", "Potency": "inactive"},
      {"smiles": "C=CCC[C@@H](Cc1ccc(F)cc1)C(=O)OC[C@@H]1CCCN1C(=O)[C@@H](CC=C)CC(=O)N[C@@H](CO)Cc1ccccc1", "Potency": "28.2 µM (active)"},
      {"smiles": "O=C(Nc1ccc(Cl)c(S(=O)(=O)N2CCOCC2)c1)c1ccc(OCC2CCCO2)cc1", "note": "(stereo not given)", "Potency": "11.2 µM (active)"},
      {"smiles": "CCc1cnc(Nc2nc(C(N)Cc3ccc(Cl)cc3)cs2)nc1", "note": "(stereo not given)", "Potency": "35.5 µM (active)"},
      {"smiles": "NC(Cc1ccc(Cl)cc1)c1csc(Nc2ccc(C(=O)c3ccccc3)cc2)n1", "note": "(stereo not given)", "Potency": "39.8 µM (active)"},
      {"smiles": "CN(C)S(=O)(=O)c1ccc(Cl)c(C(=O)Nc2cccc([N+](=O)[O-])c2)c1", "Potency": "inactive"},
      {"smiles": "COc1ccc(C(=O)COC(=O)c2cncc(Br)c2)cc1", "Potency": "inactive"},
      {"smiles": "Cc1ccc(/C(=N/Nc2nc3ccccc3s2)C2=C(O)c3ccccc3C2=O)cc1", "Potency": "inactive"},
      {"smiles": "CCC1CCCCN1CCCNC(=O)c1[nH]c2ccccc2c1Sc1ccc(Cl)cc1", "note": "(stereo not given)", "Potency": "39.8 µM (active)"},
      {"smiles": "Cc1cc2nc3c(=O)n(CCc4ccccc4)c(=O)[nH]c3nc2cc1N", "Potency": "inactive"},
      {"smiles": "CCc1ccc(-c2cc(C(F)(F)F)n3nc(C(=O)Nc4c(C)nn(Cc5ccc(F)cc5)c4C)cc3n2)s1", "Potency": "inactive"},
      {"smiles": "CCc1nc(Nc2cccc(OC)c2)c2oc3ccccc3c2n1", "Potency": "inactive"}
    ]}
  ]
}
